Assay [1] has as its system PRMT1 (protein arginine N-methyltransferase 1). The assay is described as follows: small molecules binding arginine methyltransferase PRMT1 – biochemical, small-molecule microarray, 635 nm fluorescence, primary screen (AID 1088).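 Note: binding of Prmt1 protein to compounds spotted on small-molecule microarray slides.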 To be noted: higher = more signal.
A short description of assay [2]: growth effects on S. cerevisiae YJM789 – YJM789 clinical isolate, OD600, 24 h, basal, primary screen (AID 1089).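 Note: growth of clinical yeast isolate S. cerevisiae YJM 789 seeded 1000 cells per well; test concentration not given here.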 To be noted: higher = more signal, called active from +8 up or from −8 down.
Assay [3] in a line: S. pombe growth modifiers, basal conditions – strain 972, OD600, 24 h, no modulator, primary screen (AID 1090).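 Note: basal condition with compound alone and no growth modifier present; test concentration not given here.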 To be noted: S. pombe 972 growth, higher = more signal, called active from +8 up or from −8 down.
Assay [4] in a line: budding yeast growth modifiers under rapamycin – strain BY4716, OD600, 96 h, primary screen (AID 1091). Note: test concentration not given here. To be noted: S. cerevisiae BY4716 + rapamycin, higher = more signal, called active from +8 up or from −8 down.
In assay [5] the target is Torsin-1A-interacting protein 2 (Homo sapiens) (UniProt Q8NFQ8). The assay is described as follows: small molecules binding lysate-expressed LULL1 – cell lysate, human LULL1 lysate, 635/667 nm fluorescence, primary screen (AID 1092).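 Note: probe is lysate of COS7 cells overexpressing human LULL1; score merges per-feature 667 nm fluorescence with signal-to-noise.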 As to conditions: small-molecule microarray, hLULL1 lysate binding, 635 nm fluorescence; higher = more signal.
Sequence of Torsin-1A-interacting protein 2 (Homo sapiens) (Q8NFQ8 whole entry, looked up): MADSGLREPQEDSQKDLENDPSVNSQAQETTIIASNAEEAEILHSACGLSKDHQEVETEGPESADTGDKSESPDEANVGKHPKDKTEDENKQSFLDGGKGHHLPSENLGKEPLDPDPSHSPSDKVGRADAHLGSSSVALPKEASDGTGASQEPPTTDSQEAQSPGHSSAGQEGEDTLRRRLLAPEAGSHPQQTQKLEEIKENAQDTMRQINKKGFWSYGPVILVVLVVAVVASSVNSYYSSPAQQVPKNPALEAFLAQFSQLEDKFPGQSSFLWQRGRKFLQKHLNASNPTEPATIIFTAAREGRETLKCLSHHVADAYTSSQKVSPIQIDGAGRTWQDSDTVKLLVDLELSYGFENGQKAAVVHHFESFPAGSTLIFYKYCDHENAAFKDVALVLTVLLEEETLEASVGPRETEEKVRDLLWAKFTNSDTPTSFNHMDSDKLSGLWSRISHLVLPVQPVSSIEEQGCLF
Assay [6] is described as follows: optical density change of DRC41 E. coli – strain DRC41, OD650, 24 h, E. coli filamentation project, primary screen (AID 1093).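 Note: MC1000 strain lacking acrAB efflux and sulA so SOS filamentation is blocked; test concentration not given here.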 To be noted: E. coli DRC41 growth, higher = more signal, called active from +8 up or from −8 down.
A short description of assay [7]: probe aLefty2 binding to arrayed compounds – biochemical, biotinylated probe, 635/667 nm fluorescence, primary screen (AID 1094).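 Note: score merges spot fluorescence near 667 nm with spot signal-to-noise ratio.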 To be noted: small-molecule microarray, higher = more signal.
Assay [8] deals with Noggin (protein binding on small-molecule microarray). As to the kind of experiment: small molecules binding Noggin protein – biochemical, 635/667 nm fluorescence, primary screen (AID 1095).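 Note: score merges 667 nm feature fluorescence with signal to noise over triplicate slides.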 To be noted: 635 nm fluorescence, higher = more signal.
In assay [9] the target is Neurogenic locus notch homolog protein 3 (Homo sapiens) (UniProt Q9UM47). As to the kind of experiment: small molecules binding NOTCH3 protein – biochemical, 635/667 nm fluorescence, primary screen (AID 1096). To be noted: small-molecule microarray, 635 nm fluorescence, higher = more signal.
Sequence of Neurogenic locus notch homolog protein 3 (Homo sapiens) (Q9UM47 whole entry, looked up): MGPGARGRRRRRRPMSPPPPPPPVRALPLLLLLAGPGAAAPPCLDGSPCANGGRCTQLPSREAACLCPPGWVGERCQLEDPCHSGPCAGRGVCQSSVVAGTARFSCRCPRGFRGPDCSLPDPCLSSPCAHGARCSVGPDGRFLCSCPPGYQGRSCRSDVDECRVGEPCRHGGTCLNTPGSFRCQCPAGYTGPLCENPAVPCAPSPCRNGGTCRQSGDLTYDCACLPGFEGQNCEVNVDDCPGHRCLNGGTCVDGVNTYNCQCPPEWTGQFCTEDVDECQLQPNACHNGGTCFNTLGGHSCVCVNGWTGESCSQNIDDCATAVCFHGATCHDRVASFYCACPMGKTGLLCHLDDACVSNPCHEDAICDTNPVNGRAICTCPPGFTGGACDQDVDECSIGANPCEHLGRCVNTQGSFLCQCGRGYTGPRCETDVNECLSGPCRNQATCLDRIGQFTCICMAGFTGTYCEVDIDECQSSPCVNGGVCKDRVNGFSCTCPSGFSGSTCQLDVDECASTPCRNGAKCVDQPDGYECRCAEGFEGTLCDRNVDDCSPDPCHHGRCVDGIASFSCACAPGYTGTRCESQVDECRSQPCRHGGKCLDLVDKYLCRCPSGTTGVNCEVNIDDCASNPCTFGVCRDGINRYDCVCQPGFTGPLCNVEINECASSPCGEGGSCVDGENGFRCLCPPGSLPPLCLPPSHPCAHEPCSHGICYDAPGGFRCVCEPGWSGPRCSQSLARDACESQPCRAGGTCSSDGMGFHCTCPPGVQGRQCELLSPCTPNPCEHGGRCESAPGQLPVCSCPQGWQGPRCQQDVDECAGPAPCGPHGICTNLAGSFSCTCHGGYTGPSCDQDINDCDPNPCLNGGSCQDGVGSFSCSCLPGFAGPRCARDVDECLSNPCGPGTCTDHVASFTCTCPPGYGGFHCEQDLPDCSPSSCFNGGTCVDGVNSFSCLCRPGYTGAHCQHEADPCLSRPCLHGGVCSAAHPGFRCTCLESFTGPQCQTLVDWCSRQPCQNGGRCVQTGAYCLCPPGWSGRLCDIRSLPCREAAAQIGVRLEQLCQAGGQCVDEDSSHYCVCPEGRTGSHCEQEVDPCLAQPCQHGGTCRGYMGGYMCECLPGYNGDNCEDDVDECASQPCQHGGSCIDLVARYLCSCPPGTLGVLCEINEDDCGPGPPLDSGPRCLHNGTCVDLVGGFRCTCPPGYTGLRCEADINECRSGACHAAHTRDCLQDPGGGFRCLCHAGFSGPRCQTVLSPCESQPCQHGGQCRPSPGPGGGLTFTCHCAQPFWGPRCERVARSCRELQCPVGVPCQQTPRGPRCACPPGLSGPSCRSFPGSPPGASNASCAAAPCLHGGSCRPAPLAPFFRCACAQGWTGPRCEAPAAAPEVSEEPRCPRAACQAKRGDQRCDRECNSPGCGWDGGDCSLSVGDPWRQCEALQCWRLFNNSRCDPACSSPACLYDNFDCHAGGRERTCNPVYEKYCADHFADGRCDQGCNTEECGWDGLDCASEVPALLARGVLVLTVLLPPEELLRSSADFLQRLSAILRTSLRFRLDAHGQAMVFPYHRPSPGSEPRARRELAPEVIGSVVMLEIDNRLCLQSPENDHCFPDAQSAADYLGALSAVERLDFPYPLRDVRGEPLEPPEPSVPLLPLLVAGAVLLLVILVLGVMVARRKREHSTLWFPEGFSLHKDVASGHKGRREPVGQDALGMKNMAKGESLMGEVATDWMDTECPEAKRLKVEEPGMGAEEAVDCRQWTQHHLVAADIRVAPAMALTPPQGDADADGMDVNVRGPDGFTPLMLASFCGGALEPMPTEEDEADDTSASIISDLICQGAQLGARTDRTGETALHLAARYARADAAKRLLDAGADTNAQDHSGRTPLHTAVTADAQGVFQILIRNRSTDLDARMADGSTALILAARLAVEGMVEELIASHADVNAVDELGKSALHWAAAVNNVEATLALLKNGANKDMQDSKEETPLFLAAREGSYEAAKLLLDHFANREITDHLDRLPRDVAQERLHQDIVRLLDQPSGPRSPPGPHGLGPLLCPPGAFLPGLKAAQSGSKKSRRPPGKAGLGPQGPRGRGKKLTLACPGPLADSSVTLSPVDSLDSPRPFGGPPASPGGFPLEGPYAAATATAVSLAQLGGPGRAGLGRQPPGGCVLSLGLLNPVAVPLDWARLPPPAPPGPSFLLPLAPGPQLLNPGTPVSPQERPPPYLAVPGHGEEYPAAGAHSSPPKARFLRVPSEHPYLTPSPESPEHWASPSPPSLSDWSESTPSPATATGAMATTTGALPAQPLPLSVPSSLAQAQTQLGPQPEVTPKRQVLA
The nature of assay [10]: probe aEGFR binding to arrayed compounds – biochemical, biotinylated probe, 635/667 nm fluorescence, primary screen (AID 1097).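 Note: probe is a biotinylated anti-EGFR antibody binding compounds printed on slides; score combines fluorescence near 667 nm and signal to noise of each spot.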 As to conditions: small-molecule microarray, higher = more signal.

Active and inactive are the calls of the source.

For the compound `C=C[C@@H](COC(C)=O)NS(=O)(=O)c1ccc(Br)cc1`, the composite z-score in assay [1] is 0.317; in assay [5], 0.399; in [7], -0.176; in [8], 0.516; in assay [9], 0.269; in assay [10], -0.157. The z-score in [2] was -0.952 (inactive); in assay [3], -15.7 (active); in assay [4], -1.36 (inactive); in assay [6] it was -0.819 (inactive).

Regarding `C=C(/C=C/CNS(=O)(=O)c1ccc(C)cc1)[C@H](O)[C@H]1CCCN1S(=O)(=O)c1ccccc1[N+](=O)[O-]`, the composite z-score in assay [1] was 0.13; in [5], -0.271; in assay [7], -0.0948; in [8], 1.3; in assay [9], 0.291; in assay [10], 0.0408. The z-score in assay [2] was 1.27 (inactive); in assay [3], 0.24 (inactive); in assay [4], 1.72 (inactive); in [6] it was 0.913 (inactive).

Regarding `COC(=O)C1(Cc2ccccc2)C=C2C(=C(C(C)C)C(=O)C2C)CN1` (stereo not given), the composite z-score in assay [1] was -1.15; in assay [5], 2.41; in assay [7], 0.469; in [8], -1.79; in assay [9] it was -1.05; in assay [10] it was 0.156. For the same compound, the z-score in assay [2] is 0.557 (inactive); in assay [3], -0.315 (inactive); in assay [4], 0.471 (inactive); in assay [6], -1.53 (inactive).

Regarding `CC(=O)n1cc(C(O)C2C=CC3C(=O)N(Cc4ccccc4)C(=O)C3N2n2cnnc2)c2ccccc21` (stereo not given), the composite z-score in assay [1] was 0.77; in assay [5], 1.23; in assay [7], -0.0858; in [8], -0.415; in [9], 0.193; in assay [10], 0.728. The z-score was -0.423 (inactive) in [2], 0.552 (inactive) in assay [3], 0.192 (inactive) in assay [4] and -0.901 (inactive) in assay [6].

For the compound `NCCCCCCNC(=O)[C@@H]1C[C@@H]2C(=O)N3CCC[C@H]3C(=O)N2[C@@H]1c1ccc(O)cc1`, the composite z-score in [1] was 1.25; in [5], 2.02; in assay [7] it was -0.0912; in [8], 1.58; in assay [9] it was 0.494; in assay [10] it was -0.0568. The z-score was -0.723 (inactive) in assay [2], -1.22 (inactive) in assay [3], -0.476 (inactive) in assay [4] and -1.03 (inactive) in assay [6].

With `CN1C(=O)C2C=CC(C(O)C3CCCCC3)N(N3CCCCC3)C2C1=O` (stereo not given), the composite z-score worked out at 1.56 in assay [1]; 2.45 in assay [5]; 0.25 in assay [7]; 0.684 in [8]; 1.07 in [9]; 0.0939 in assay [10]. The z-score in assay [2] is 0.823 (inactive); in [3], 0.788 (inactive); in assay [4], 0.884 (inactive); in assay [6] it was -0.593 (inactive).

For the compound `CCCCN1CC=CC23O[C@@H]4C=CCOC(=O)[C@@H]4[C@H]2C(=O)N(C(C)CO)[C@@H]3C1=O` (stereo not given in full), the composite z-score in assay [1] was -1.57; in assay [5], -0.449; in assay [7] it was -0.205; in assay [8] it was -0.929; in [9], -1.25; in assay [10] it was -0.216. In addition, the z-score in assay [2] was -0.543 (inactive); in [3], -1.22 (inactive); in assay [4], -0.557 (inactive); in [6], -0.479 (inactive).

Take `CC[C@H]1C2=C3C(CC[C@H]4C(OCc5ccc(F)cc5C(F)(F)F)OC[C@](C)([C@@H]34)N(C(=O)OC(C)(C)C)C2)C2COC(=O)OCC21` (stereo not given in full): the composite z-score is 0.254 in [1]; 3.34 in [5]; 0.375 in [7]; -0.581 in [8]; 1.1 in assay [9]; -0.117 in assay [10]. Besides, the z-score was 0.416 (inactive) in assay [2], 1.13 (inactive) in assay [3], 0.896 (inactive) in assay [4] and -1.81 (inactive) in assay [6].

For the compound `COC(=O)[C@@]1(Cc2ccc(OC)cc2)[C@H]2c3cc(C(=O)N4CCCC4)n(CCc4cc5ccccc5[nH]4)c3C[C@H]2CN1C(=O)c1ccccc1`, the composite z-score in assay [1] worked out at 0.907; in assay [5] it was 3.43; in assay [7], 0.507; in [8], 0.364; in assay [9] it was 1.05; in assay [10], 0.0464. Moreover, the z-score in [2] was 0.596 (inactive); in [3], 2.61 (inactive); in assay [4], 1.72 (inactive); in assay [6], -0.12 (inactive).

Consider `CCOC(=O)C1=CC[C@@H](c2ccccc2C(F)(F)F)N(S(=O)(=O)c2ccc(C)cc2)C1`, for which the composite z-score in assay [1] is 1.5; in [5], 2.63; in assay [7] it was 0.495; in assay [8], 0.03; in assay [9] it was 1.04; in assay [10], 0.678. Also, the z-score in assay [2] is -2.43 (inactive); in [3] it was -0.598 (inactive); in assay [4], 0.105 (inactive); in [6], -0.607 (inactive).

Regarding `CO[C@H]1O[C@H](CO)[C@@H](OC(=O)c2ccc(Br)cc2)[C@@H]2OC(=O)[C@@H](Cc3ccc4ccccc4c3)C/C=C/C[C@H](Cc3ccc4ccccc4c3)C(=O)O[C@@H]12`, the composite z-score is 1.45 in [1]; 2.82 in assay [5]; -0.0375 in assay [7]; 0.0104 in assay [8]; 0.478 in assay [9]; -0.112 in assay [10]. Also, the z-score in assay [2] is -2.76 (inactive); in assay [3], -2.35 (inactive); in [4], -0.842 (inactive); in [6], 0.0001 (inactive).

For `C[C@]1(C(=O)NCCN2CCOCC2)c2ccccc2C(=O)N(Cc2ccc(OC(F)(F)F)cc2)[C@H]1c1ccc(CO)cc1`, the composite z-score was 0.562 in assay [1]; 1.82 in assay [5]; -0.0823 in assay [7]; 0.557 in assay [8]; 0.164 in [9]; -0.213 in [10]. Besides, the z-score is -0.15 (inactive) in assay [2], -0.859 (inactive) in [3], -0.854 (inactive) in assay [4] and 0.365 (inactive) in [6].

Take `C=CC[C@H](OC(=O)Nc1ccc(OC)cc1)c1ccc(O)c2ccccc12`: the composite z-score in assay [1] was 1.33; in assay [5] it was 2.08; in assay [7], 0.054; in assay [8], 0.578; in assay [9], 1.06; in assay [10], -0.0509. The z-score in assay [2] is -23.9 (active); in assay [3] it was -19.5 (active); in assay [4], -1.21 (inactive); in [6], 0.364 (inactive).

With `C=CCOC(=O)[C@H]1[C@@H]2C(=O)O[C@@H](c3ccccc3)[C@@H](c3ccccc3)N2[C@@H](c2ccc(OCCOC(=O)[C@H]3C[C@H]4C(=O)N[C@@H](Cc5ccccc5)C(=O)N4[C@H]3c3cccc(OCCO)c3)cc2)[C@]12C(=O)Nc1ccc(I)cc12`, the composite z-score in assay [1] is 1.54; in assay [5], 2.36; in assay [7], -0.185; in assay [8] it was 1.91; in [9], 1.09; in assay [10], -0.067. The z-score in [2] was 0.731 (inactive); in assay [3], 1 (inactive); in assay [4], 4 (inactive); in assay [6], -0.0451 (inactive).

(Values after PubChem BioAssay.)
